Pf Dd2 growth: blocks in vitro growth of P. falciparum Dd2; AID 1347417; P. falciparum Dd2 growth, SYBR Green, 72 h; 120,000 tested, 4.3% active; Potency, µM (doses to about 28.9 µM), inactives show at the highest dose activity, negative = inhibition, most hits filed as inhibitors; active means well fitted inhibition curve with a large enough effect;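 further: plate controls were DMSO vehicle for no effect and reference drug for full effect; nearly all actives have a fitted effect of over 65% in size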
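Infected erythrocytes (Dd2, 0.3% parasitemia, 2.5% hematocrit final) are added to compound in RPMI-1640/Albumax II medium, grown 72 h at 37C in low oxygen, then lysed with saponin/Triton-X containing SYBR Green and read by fluorescence.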
* marks the source's active call; other numbers are inactive results; i = inactive; [ ] = dose if it differs, or a comment. Only a selection was taken, and hits are over-represented in it overall. Potency means the concentration at half of the fitted maximal effect.

SMILES	Pf Dd2 growth
O=C(c1ccccc1F)N1CCC2(CC1)Cc1ccccc1NC2=O	7%
Cc1ccc(C(=O)N2CC(C(=O)NCCc3ccncc3)C3(CCOCC3)C2)cc1 (configuration not stated)	0%
COc1cc2c(cc1OC)C(COc1ccc(F)cc1)N(C(=O)C(C)C)CC2 (configuration not stated)	-8%
O=C(NCCOc1ccccc1)[C@@H]1C[C@@H](c2ccc(F)cc2)N([S+](=O)([O-])c2cccnc2)C1	-22%
COc1ccc2nc(C[C@@H]3C[C@@H](C(C)C)[C@H](CNC(=O)NC4CCCCC4)C=C3C)[nH]c2c1	i
O=C(c1ccncc1)N1CCc2nc3cc(-c4ccccc4Cl)[nH]n3c(=O)c2C1	3%[5.79 µM]
CCN1c2cc(C(=O)Nc3cccc(SC)c3)ccc2C(=O)N2CCCCCC21 (configuration not stated)	6.3µM*
Cc1noc(C)c1S(=O)(=O)NC1CCN(C(=O)N2CC3CC(C2)[C@H]2CCCC(=O)N2C3)CC1 (some centres not stated)	-14%
Cc1ccccc1CNC(=O)c1ccc(Cn2c(SCc3cccc(F)c3)nc3cccnc32)cc1	-16%
CCc1nc2c(c(-c3ccc(Cl)cc3)n1)CN(C(=O)Nc1ccccc1)CC2	11µM*
COCCOC1CCOC2(CCN(C(=O)c3cc(-c4ccc(F)cc4)n[nH]3)CC2)C1 (configuration not stated)	11µM*
CCOc1ccc(-c2nc(C3CC(=O)N(c4ccc(OC)cc4)C3)no2)cc1 (configuration not stated)	-26%
Cc1ccc([S+](=O)([O-])N2CCC(c3nn(-c4ccc(F)cc4)c(=O)[nH]3)CC2)cc1	8.9µM*
O=C1c2c(nc(COc3ccccc3)n2Cc2ccccc2)NCCN1Cc1ccccc1	-34%[44.1 µM]
Cc1ccc(-n2c(=O)c3cccnc3n2CC(=O)Nc2ccc(C)cc2Cl)cc1	-8%
CCOc1ccccc1CNC(=O)[C@H]1CN(C(C)C)C[C@H]1C(=O)O	4%
CCC(=O)N1c2ccccc2CC1C(=O)NCCCN1CCN(c2ccc(OC)cc2)CC1 (configuration not stated)	7%
N#Cc1ccccc1CN1CCNc2nc(CN3CCN(CCO)CC3)n(Cc3ccccc3)c2C1=O	i
O=C(NCc1cc(F)ccc1F)C1Cn2cccc2C(=O)N1Cc1ccccc1 (configuration not stated)	-12%
COc1cc(C)c(-c2nc(CN3CCN(C)C(=O)C3)c(C)o2)cc1C	-25%
COc1ccc(F)cc1-c1nc2ccc(-c3ccc(OC)c(OC)c3OC)cc2o1	i
COCCN1CCCCCC(O)c2cc(C(=O)N3CCN(C4CCCCC4)CC3)ccc21 (configuration not stated)	i
Cc1ccc(NC(=O)C(=O)NCC(c2cccnc2)N2CCOCC2)cc1Cl (configuration not stated)	-12%
CC(=O)N1CC2(Cc3ccccc3CN2C(C)=O)C1	-23%[44.1 µM]
O=[S+]1([O-])NCC2(CCN(Cc3cccnc3)CC2)Oc2ncccc21	6%
SMILES	Pf Dd2 growth
Cc1nocc1C(=O)N1CCCn2ccnc2C1c1cnn(C)c1 (configuration not stated)	2%
COc1ccc(-c2cc(-c3ccc(F)cc3)cn3cncc23)cc1	3.2µM*
CCN(C(=O)Cn1cc(C(=O)c2ccc(F)cc2)c(=O)c2ccc(C)nc21)c1cccc(C)c1	8.9µM*
Cc1cc(SCC(=O)Nc2ccc(Cl)cc2)nc2ccccc12	i
CCOC(=O)c1ccc(NC(=O)CCc2c(C)nc3c(-c4ccc(F)cc4)c(C)nn3c2C)cc1	3.5µM*
O=C(NCc1ccnc2[nH]ccc12)c1ccc2ccccc2n1	1%[44.1 µM]
CC1=C(C(=O)OC(C)(C)C)C(c2ccc(Cl)cc2)N2C(CC(=O)N3CCOCC3)=CSC2=N1 (configuration not stated)	-9%
COC(=O)c1ccc2nc(C[C@@H]3C[C@@H](C(C)C)[C@H](CN)C=C3C)[nH]c2c1	-16%[44.1 µM]
COCCOc1ccc(-c2ccnc(OC)c2C#N)cc1	-24%
O=C(c1ccoc1)N1CCC(Oc2ccccc2)C1 (configuration not stated)	-17%
COc1ccc2[nH]c3c(c2c1)CCNC31CCN(C(=O)C2CCN2C2CCCCC2)CC1 (configuration not stated)	13µM*
CN(C)CCO[C@H]1C[C@@H](O)C12CCN(C(=O)c1ccc3c(c1)OCO3)CC2	-11%
O=C1CCC2(CNC(=O)c3ccc4ncccc4c3)CCCC=C2N1 (configuration not stated)	-23%
O=C(NC(C(=O)N1CCCC1)C1CCN(C(=O)Cc2ccccc2)CC1)c1ccccc1 (configuration not stated)	-3%
CCOc1ccc(-c2ccnc(N3CCOC(CN)C3)n2)cc1C(=O)O (configuration not stated)	-11%
COc1ccc(C(=O)N2CCC3(CC2)OCC(C(=O)N2CCCC2)N3C(=O)c2ccc(F)cc2)cc1 (configuration not stated)	-2%
O=C(O)c1cncc(-c2cccc(CN3CCOCC3)c2)n1	-16%
CN(Cc1ccccc1)C(=O)C[C@@H]1CCNC[C@@H]1Cc1cc(-c2ccccc2)on1	5µM*
